{"source": "ChEMBL document CHEMBL3988442", "about": "“University of Dundee, Small-Polar-MMV Screening Library” (2021)", "note": "About 13,000 (27%) of roughly 48,000 compounds showed an effect of 50% or more. The list shows a part of the results."}
{"system": "Wolbachia pipientis", "experiment": "Anti-Wolbachia Cell-Based Screen", "format": "functional", "set-up": "scale not given: in the data most compounds retested in dose-response had high values", "conditions": "5 µM", "units": {"Percent Effect": "%"}}
{"smiles": "CC1(CCC(=O)N2CCC(n3cc(C4(O)CCCC4)nn3)CC2)CC1", "Percent Effect": 8.722}
{"smiles": "N#CCCCOc1cccc(CN2CCCC2c2ccc[nH]2)c1", "note": "(centres undefined)", "Percent Effect": -9.513}
{"smiles": "COc1ccc(CN(Cc2nc(C)no2)C2CCCCC2)cc1OC", "Percent Effect": 113.8}
{"smiles": "COc1nccnc1-c1cccc(-c2ccn(CC3COCCO3)n2)c1", "note": "(centres undefined)", "Percent Effect": -15.38}
{"smiles": "CCc1noc(CN(C)C(=O)C(C)(C)Oc2cccc(Cl)c2)n1", "Percent Effect": 11.07}
{"smiles": "Cc1nn(C)cc1CCC(=O)N1CCCC(n2cncn2)C1", "note": "(centres undefined)", "Percent Effect": -0.08809}
{"smiles": "N#Cc1cccc(CN2C[C@H](NC(=O)C3CC3)[C@H]3OCCC[C@H]32)c1.O=C(O)C(F)(F)F", "Percent Effect": 100.2}
{"smiles": "Cc1cccnc1N1CCC(c2nccn2Cc2cscn2)CC1", "Percent Effect": -9.317}
{"smiles": "Cc1cccnc1CN1CCC(c2nnc(Cn3cccn3)n2C)CC1", "Percent Effect": 7.8}
{"smiles": "CC(C)C(NC(=O)c1ccc(Cl)cc1Cl)C(=O)Nc1cnn(C)c1", "note": "(centres undefined)", "Percent Effect": 12.86}
{"smiles": "CC(C)CCN(C(=O)c1ccc(-n2ncc(C#N)c2N)cc1)C1CC1", "Percent Effect": 92.49}
{"smiles": "Cc1ccc(NC(=O)[C@@H]2C[C@H](C(=O)O)CN(Cc3sccc3C)C2)cn1", "Percent Effect": 101.2}
{"smiles": "CN(C)CC(C)(C)CN1CCC(c2ccnc(-c3cccc(O)c3)c2)C1", "note": "(centres undefined)", "Percent Effect": -7.648}
{"smiles": "CNC(=O)CCc1cc(C2CCCN2S(C)(=O)=O)nc(C)n1", "note": "(centres undefined)", "Percent Effect": 95.26}
{"smiles": "CC(NC(=O)Nc1nccs1)c1cccnc1", "note": "(centres undefined)", "Percent Effect": -1.338}
{"smiles": "Cc1cc(C(C)C(=O)N2CCCN(Cc3cscn3)CC2)c(C)o1", "note": "(centres undefined)", "Percent Effect": -21.53}
{"smiles": "CC(C)c1nc(S(=O)(=O)N2CCSc3ccccc32)c[nH]1", "Percent Effect": -4.998}
{"smiles": "CCC(NC(=O)NCc1ccoc1C)c1c(C)nn(C)c1C", "note": "(centres undefined)", "Percent Effect": 3.251}
{"smiles": "Cn1cc(CC2CCN(C(=O)NCc3csc(C4CC4)n3)C2)cn1", "note": "(centres undefined)", "Percent Effect": 102.9}
{"smiles": "Clc1cc(Cl)cc(CN2CCC(NCc3ncc[nH]3)CC2)c1", "Percent Effect": 21.36}
{"smiles": "CN(C)CCn1ccnc1C1CCCN(C(=O)CCc2cccnc2)C1", "note": "(centres undefined)", "Percent Effect": -16.88}
{"smiles": "CC(C)c1n[nH]c(C2CN(Cc3ncc[nH]3)CCO2)n1", "note": "(centres undefined)", "Percent Effect": -3.355}
{"smiles": "CCC[C@@H]1CN(C(=O)CCc2ccco2)C[C@H]1NS(C)(=O)=O", "Percent Effect": -2.62}
{"smiles": "CC(C)NC(=O)N1C[C@@H](F)[C@@H](OCc2nc3ccccc3o2)C1", "Percent Effect": -6.815}
{"smiles": "COCc1cn(C2CCN(C(=O)c3ccc(F)c(C)c3)CC2)nn1", "Percent Effect": 14.23}
{"smiles": "CCOc1ccc(C(=O)N2C[C@H]3CC[C@@H]2CN(C)C3)cc1OCC", "Percent Effect": -32.38}
{"smiles": "Cc1cnn(CC2CN(CCS(=O)(=O)c3ccccc3)CCO2)c1", "note": "(centres undefined)", "Percent Effect": 5.078}
{"smiles": "CC(C)CC(NC(=O)CN(C)C(=O)c1ccco1)c1cccs1", "note": "(centres undefined)", "Percent Effect": 25.03}
{"smiles": "CC(C)NC(=O)CC1COC2(CCN(Cc3ccco3)CC2)C1", "note": "(centres undefined)", "Percent Effect": 109.8}
{"smiles": "CN(C)C1CCCN(C(=O)NCCNC(=O)C2CCCC2)C1", "note": "(centres undefined)", "Percent Effect": 2.147}
{"smiles": "CC(=O)N1CCC(N2CCOC[C@H]2c2nc(-c3ccc(Cl)s3)c[nH]2)CC1", "Percent Effect": -14.52}
{"smiles": "Cc1ccc2cccc(S(=O)(=O)N(C)CC3CCN(C)C3)c2n1", "note": "(centres undefined)", "Percent Effect": 116.7}
{"smiles": "Cc1cccc(C(C(=O)N2CC(c3cccnc3)C2)N(C)C)c1", "note": "(centres undefined)", "Percent Effect": -9.21}
{"smiles": "COCC(=O)NCC[C@H]1CC(C)(C)Oc2ccc(OC)cc21", "Percent Effect": 109.1}
{"smiles": "COCCN1CCCC12CCCN(c1nncs1)C2", "note": "(centres undefined)", "Percent Effect": 14.36}
{"smiles": "CCn1cc2c(n1)CN(S(=O)(=O)Cc1ccccc1)CC2COC", "note": "(centres undefined)", "Percent Effect": 10.82}
{"smiles": "Cc1oc(NC(=O)C(C)N2CCN(C(C)(C)CO)CC2)c(C#N)c1C", "note": "(centres undefined)", "Percent Effect": -7.519}
{"smiles": "CCC1CCCCCN1C(=O)c1cc(C#N)c(SC)[nH]c1=O", "note": "(centres undefined)", "Percent Effect": 95.93}
{"smiles": "COC(=O)c1cccc(C(=O)NCc2ccc3c(c2)CCCN3C)c1", "Percent Effect": 93.26}
{"smiles": "O=C(O)C(F)(F)F.O=C(c1ccccn1)N1CCC2(CCCN(c3nncs3)C2)C1", "note": "(centres undefined)", "Percent Effect": -19.65}
{"smiles": "CCN1CCCC1Cn1ccc2c(OC)c(OC)ccc2c1=O", "note": "(centres undefined)", "Percent Effect": -2.049}
{"smiles": "CC(C)CCN1CC2(CCN(C(=O)C3(C)CCCCO3)CC2)OC1=O", "note": "(centres undefined)", "Percent Effect": -6.368}
{"smiles": "CSc1cccc(CN2CCC(CCC(=O)Nc3ccccc3)CC2)c1", "Percent Effect": 5.512}
{"smiles": "COCCN1CCC2(CC1)CC(c1cccnc1)C(=O)N2C", "note": "(centres undefined)", "Percent Effect": 119.4}
{"smiles": "COCC1(CNC(=O)[C@@]23CNC[C@@H]2CN(C2CCCC2)C3)CC1", "Percent Effect": -67.22}
{"smiles": "COc1ccc2nc(NC(=O)c3c(C(=O)O)cnn3C)sc2c1", "Percent Effect": 107.5}
{"smiles": "O=C(O)C(F)(F)F.O=c1ccc2c([nH]1)CCC(NCc1ccc(F)cc1)C2", "note": "(centres undefined)", "Percent Effect": 112.4}
{"smiles": "Cc1cnn(C2CN(CC(=O)NCC3(c4ccccc4)CC3)C2)c1", "Percent Effect": -47.8}
{"smiles": "O=C(c1ccc(Cn2cc(Br)cn2)cc1)N1CCCC1", "Percent Effect": 26.22}
{"smiles": "CCN(CC)CCCC(C)NC(=O)c1ccccc1-n1cccn1", "note": "(centres undefined)", "Percent Effect": 7.306}
{"smiles": "Cc1nc(C)n(CC2CN(CCc3ccccn3)CCO2)n1", "note": "(centres undefined)", "Percent Effect": -80.6}
{"smiles": "O=C1OCCCN1Cc1nc(-c2ccc(N3CCCCC3)cc2)no1", "Percent Effect": -4.946}
{"smiles": "O=C(O)C(=O)O.c1cnc(-c2noc(C3CN(Cc4ccc5c(c4)CCO5)C3)n2)cn1", "Percent Effect": 6.909}
{"smiles": "Cc1ccc(N2CCCN(C(=O)CC3CCCO3)CC2)nn1", "note": "(centres undefined)", "Percent Effect": 4.405}
{"smiles": "Cc1ccc(CNC(=O)NC(C)Cn2cccn2)cn1", "note": "(centres undefined)", "Percent Effect": 102.7}
{"smiles": "Cc1cc(I)c2c(c1)C(=O)C(CN1CCCC1)(CN1CCCC1)CO2", "Percent Effect": 118.1}
{"smiles": "Cc1nc(COc2cccc(C#N)c2)no1", "Percent Effect": 2.018}
{"smiles": "O=C([C@H]1C[C@H]2OCC[C@H]2N(CC2CC2)C1)N1CCCC1", "Percent Effect": -0.02998}
{"smiles": "Cc1cc(CN2C[C@H](OCC3CCOCC3)[C@H]3COC[C@H]32)oc1C.O=C(O)C(F)(F)F", "Percent Effect": 99}
{"smiles": "COCC1CN(S(=O)(=O)C2CC2)Cc2ncn(CC3CC3)c21", "note": "(centres undefined)", "Percent Effect": 93.96}
{"smiles": "COCCN1C(=O)[C@]2(CC[C@@H]3CN(S(=O)(=O)CC(C)C)C[C@@H]32)N=C1C", "Percent Effect": -14.47}
{"smiles": "COc1cccc(CN2C[C@H]3CCNCC[C@H]3S2(=O)=O)c1", "Percent Effect": 18.94}
{"smiles": "CC(C)(C)c1nc(CN2CCC3(CCCO3)CCC2=O)no1", "note": "(centres undefined)", "Percent Effect": -4.31}
{"smiles": "CCS(=O)(=O)N1CCCc2ccc(NC(=O)Cc3ccc(F)cc3)cc21", "Percent Effect": -6.577}
{"smiles": "CN1C[C@H](O)C[C@H]1c1nc(-c2ccc(OC(F)(F)F)cc2)no1", "Percent Effect": -6.164}
{"smiles": "Cc1nn2c(nc1=O)-c1ccccc1NC2C(=O)O", "note": "(centres undefined)", "Percent Effect": -8.075}
{"smiles": "Cc1ccc(-c2nc(CN3CCc4nn(C)c(=O)cc4C3)no2)cc1", "Percent Effect": -3.521}
{"smiles": "CC(Sc1nnc(C2CC2)n1CC(N)=O)c1ccc(F)cc1F", "note": "(centres undefined)", "Percent Effect": -10.03}
{"smiles": "CC(=O)N1CCCN(CCn2nc3ccccn3c2=O)CC1", "Percent Effect": 104.1}
